According to PubChem BioAssay (EPA / NIEHS):
“And” between values parts separate entries of the source, which are not always exact repeats. Equal values may be shown once. Some structures have more than one record in an assay (separate samples or runs), and their calls can disagree. The source made the active and inactive calls. The calls were made as follows: active = hit-call score of the fitted dose curve at least 0.9, where 1 is the maximum; inactive = score below 0.9.

Columns and labels:
[1] = read-out: Matrix Metallopeptidase 1 (MMP1), MMP1 (gene 4312); experiment: BSK_MyoF_MMP1: BioMAP Diversity Plus: MyoF Assay for Matrix Metallopeptidase 1 (MMP1) Biomarker Activity (AID 2284268); details: primary human lung fibroblasts
Summary of the method: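 Human lung fibroblasts (MyoF system) exposed to chemical for 24 h in 96-well format; MMP1 biomarker quantified by ELISA, with activity fitted in the positive direction relative to DMSO baseline.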

[2] = read-out: TIMP metallopeptidase inhibitor 1 (TIMP1), TIMP1 (gene 7076); experiment: BSK_MyoF_TIMP1: BioMAP Diversity Plus: MyoF Assay for TIMP metallopeptidase inhibitor 1 (TIMP1) Biomarker Activity (AID 2284269); details: primary human lung fibroblasts
Summary of the method: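 TIMP-1 levels were determined by ELISA in human lung fibroblasts treated for 24 h. DMSO served as negative control and baseline for upward curve fitting.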

[3] = read-out: Matrix Metallopeptidase 3 (MMP3), MMP3 (gene 4314); experiment: BSK_BF4T_MMP3: BioMAP Diversity Plus: BF4T Assay for Matrix Metallopeptidase 3 (MMP3) Biomarker Activity (AID 2284271); details: primary human bronchial epithelial cells with fibroblasts
Summary of the method: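 MMP-3 level read by ELISA after 24 h chemical exposure of bronchial epithelial cell/dermal fibroblast co-cultures, fitted upward relative to DMSO. Parallel cultures stained with 0.1% SRB after TCA fixation gauge overt cytotoxicity.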

[4] = read-out: Tissue plasminogen activator (tPA), PLAT (gene 5327); experiment: BSK_BF4T_tPA: BioMAP Diversity Plus: BF4T Assay for Tissue plasminogen activator (tPA) Biomarker Activity (AID 2284272); details: primary human bronchial epithelial cells with fibroblasts
Summary of the method: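 tPA level quantified by ELISA at 24 h post-treatment in bronchial epithelial/dermal fibroblast co-cultures, gain of signal scored against DMSO baseline. Parallel cultures stained with 0.1% SRB (560 nm) to flag overt cytotoxicity.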

[5] = BSK_BF4T_SRB: Viability Assessment in the BioMAP Diversity Plus: BF4T Assay (AID 2284274); details: primary human bronchial epithelial cells with fibroblasts
Summary of the method: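 Cytotoxicity measured as total protein: cells fixed with 10% TCA, stained with 0.1% SRB, read at 560 nm. Bronchial epithelial/dermal fibroblast co-culture, 24 h after dosing, with positive-direction fitting relative to DMSO.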

[6] = read-out: urokinase Plasminogen Activator (uPA), PLAU (gene 5328); experiment: BSK_BF4T_uPA: BioMAP Diversity Plus: BF4T Assay for urokinase Plasminogen Activator (uPA) Biomarker Activity (AID 2284275); details: primary human bronchial epithelial cells with fibroblasts
Summary of the method: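 uPA levels measured by ELISA at 24 hours in BF4T cultures (bronchial epithelial cells plus dermal fibroblasts) and compared with DMSO; cytotoxicity tracked in parallel cultures by sulforhodamine B staining.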

[7] = read-out: Matrix Metallopeptidase 9 (MMP9), MMP9 (gene 4318); experiment: BSK_BF4T_MMP9: BioMAP Diversity Plus: BF4T Assay for Matrix Metallopeptidase 9 (MMP9) Biomarker Activity (AID 2284276); details: primary human bronchial epithelial cells with fibroblasts
Summary of the method: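 MMP-9 levels were measured by ELISA after 24 h exposure of bronchial epithelial cell/dermal fibroblast co-cultures, with DMSO as baseline. Parallel cultures were stained with 0.1% SRB after TCA fixation, read at 560 nm, to flag overt cytotoxicity.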

[8] = read-out: Interleukin-8 (IL8), CXCL8 (gene 3576); experiment: BSK_IMphg_IL8: BioMAP Diversity Plus: IMphg Assay for Interleukin-8 (IL8) Biomarker Activity (AID 2284277); details: primary human endothelial cells with macrophages
Summary of the method: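 IL-8 levels were measured by ELISA 24 h after dosing in primary human venular endothelial cell–macrophage cultures, referenced to DMSO; parallel SRB staining monitored overt cytotoxicity.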

[9] = read-out: Intercellular Adhesion Molecule 1 (ICAM1), ICAM1 (gene 3383); experiment: BSK_BE3C_ICAM1: BioMAP Diversity Plus: BE3C Assay for Intercellular Adhesion Molecule 1 (ICAM1) Biomarker Activity (AID 2284278); details: primary human bronchial epithelial cells;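 also: cell-surface ICAM-1 protein level quantified by ELISA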
Summary of the method: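 ICAM-1 quantified by ELISA and fitted against DMSO baseline, 24 h post-dosing in BE3C cultures of primary human lung bronchial epithelial cells. Cytotoxicity checked in parallel cultures by total protein SRB staining.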

[10] = read-out: Interferon-inducible T-cell alpha chemoattractant (ITAC), CXCL11 (gene 6373); experiment: BSK_BE3C_ITAC: BioMAP Diversity Plus: BE3C Assay for Interferon-inducible T-cell alpha chemoattractant (ITAC) Biomarker Activity (AID 2284279); details: primary human bronchial epithelial cells
Summary of the method: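 The assay measures I-TAC levels by ELISA in human primary bronchial epithelial cell cultures 24 hours after chemical treatment. Values reflect signal increase over the DMSO baseline.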

[11] = read-out: Interleukin-8 (IL8), CXCL8 (gene 3576); experiment: BSK_BE3C_IL8: BioMAP Diversity Plus: BE3C Assay for Interleukin-8 (IL8) Biomarker Activity (AID 2284280); details: primary human bronchial epithelial cells
Summary of the method: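 Dose human bronchial epithelial cells with chemical; incubate 24 h; quantify IL-8 by ELISA; fit response upward versus DMSO controls.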

KRT18 (gene 3875) = experiment: BSK_BE3C_Keratin818: BioMAP Diversity Plus: BE3C Assay for Keratin 818 Biomarker Activity (AID 2284282); details: primary human bronchial epithelial cells
Summary of the method: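 ELISA readout of Keratin 8/18 in human primary bronchial epithelial cultures after 24 h chemical exposure, DMSO baseline. Parallel SRB staining (0.1%, TCA-fixed, 560 nm) served as cytotoxicity check.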

[12] = read-out: Matrix Metallopeptidase 9 (MMP9), MMP9 (gene 4318); experiment: BSK_BE3C_MMP9: BioMAP Diversity Plus: BE3C Assay for Matrix Metallopeptidase 9 (MMP9) Biomarker Activity (AID 2284283); details: primary human bronchial epithelial cells
Summary of the method: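 MMP9 is measured by ELISA after a 24 h compound exposure of primary human bronchial epithelial cultures. Parallel SRB staining gives overt cytotoxicity. Values fitted in the positive direction against DMSO.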

[13] = read-out: Plasminogen activator inhibitor-1 (PAI1), SERPINE1 (gene 5054); experiment: BSK_CASM3C_PAI1: BioMAP Diversity Plus: CASM3C Assay for Plasminogen activator inhibitor-1 (PAI1) Biomarker Activity (AID 2284284); details: primary human coronary artery smooth muscle cells;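 also: PAI-1 protein level measured by ELISA 24 h after dosing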
[14] = read-out: Monocyte Chemoattractant Protein-1 (MCP1), CCL2 (gene 6347); experiment: BSK_hDFCGF_MCP1: BioMAP Diversity Plus: hDFCGF Assay for Monocyte Chemoattractant Protein-1 (MCP1) Biomarker Activity (AID 2284285); details: primary human foreskin fibroblasts
Summary of the method: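 MCP-1 ELISA readout was taken 24 hours after dosing primary human dermal fibroblasts in the hDFCGF system, with DMSO as baseline. Parallel sulforhodamine B staining of total protein tracked overt cytotoxicity.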

[15] = read-out: Vascular cell adhesion molecule 1 (VCAM1), VCAM1 (gene 7412); experiment: BSK_IMphg_VCAM1: BioMAP Diversity Plus: IMphg Assay for Vascular cell adhesion molecule 1 (VCAM1) Biomarker Activity (AID 2284286); details: primary human endothelial cells with macrophages
Summary of the method: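 ELISA read-out of VCAM-1 on venular endothelial cell/macrophage co-cultures at 24 h post-treatment, with DMSO as baseline and positive-direction fitting. Parallel sulforhodamine B total-protein staining (560 nm) served as the overt cytotoxicity measure.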

[16] = read-out: Intercellular Adhesion Molecule 1 (ICAM1), ICAM1 (gene 3383); experiment: BSK_hDFCGF_ICAM1: BioMAP Diversity Plus: hDFCGF Assay for Intercellular Adhesion Molecule 1 (ICAM1) Biomarker Activity (AID 2284287); details: primary human foreskin fibroblasts
Summary of the method: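 ICAM-1 ELISA readout 24 h after dosing, DMSO as baseline, in human dermal foreskin fibroblast cultures. Cytotoxicity checked in parallel wells by SRB staining (0.1% SRB, 10% TCA fixation, 560 nm).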

CD40, CD40 (gene 958) = experiment: BSK_IMphg_CD40: BioMAP Diversity Plus: IMphg Assay for CD40 Biomarker Activity (AID 2284288); details: primary human endothelial cells with macrophages
Summary of the method: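 ELISA read-out of cell-surface CD40 at 24 h in human venular endothelial cell/macrophage co-cultures. Activity fitted in the positive direction against DMSO; parallel SRB staining (560 nm) gauges overt cytotoxicity.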

[17] = read-out: TIMP metallopeptidase inhibitor 2 (TIMP2), TIMP2 (gene 7077); experiment: BSK_hDFCGF_TIMP2: BioMAP Diversity Plus: hDFCGF Assay for TIMP metallopeptidase inhibitor 2 (TIMP2) Biomarker Activity (AID 2284289); details: primary human foreskin fibroblasts
Summary of the method: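 Primary human foreskin fibroblasts in the hDFCGF system, dosed for 24 h; TIMP-2 level measured by ELISA, fitted in the positive direction against DMSO; cytotoxicity checked in parallel by sulforhodamine B total protein staining.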

[18] = read-out: Macrophage colony-stimulating factor (MCSF), CSF1 (gene 1435); experiment: BSK_IMphg_MCSF: BioMAP Diversity Plus: IMphg Assay for Macrophage colony-stimulating factor (MCSF) Biomarker Activity (AID 2284293); details: primary human endothelial cells with macrophages
Summary of the method: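 M-CSF was measured by ELISA in human venular endothelial cell/macrophage co-cultures dosed for 24 hours. Sulforhodamine B staining of parallel cultures assessed cytotoxicity; data fitted against DMSO baseline.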

Measured: AC50

N#Cc1cc([N+](=O)[O-])ccc1N
inactive: [1] | [2]

OCC(F)(F)OC(F)(F)C(F)(F)OC(F)(F)CO
inactive: all assays above

CCOP(=S)(OCC)SCn1nnc2ccccc2c1=O
inactive: [1] | [2]

Cc1c([N+](=O)[O-])cc2c(c1[N+](=O)[O-])C(C)(C)CC2(C)C
active: [1] 4.01 µM
inactive: [2]

N#Cc1c(-c2ccc(Cl)cc2)[nH]c(C(F)(F)F)c1Br
inactive: [1]
active: [2] 20 µM

CCOP(=S)(OCC)SCSc1ccc(Cl)cc1
inactive: [2]
active: [1] 30.1 µM

C=CC(=O)OCC(CC)(COC(=O)C=C)COC(=O)C=C
active: [1] 3.88 µM | [2] 9.61 µM

CC(Cl)CN(C)C (stereo not drawn)
inactive: [1] | [2]

CC(C)(C)c1ccccc1OP(=O)(Oc1ccccc1)Oc1ccccc1
active: [1] 5.26 µM | [2] 26.8 µM

C=CC(=O)OCC(F)(F)C(F)F
inactive: [1] | [2] | [3] | [5] | [6] | [7] | [8] | [9] | [10] | [11] | KRT18 (gene 3875) | [12] | [13] | [15] | [18]
active: [1] 44 µM | [2] 47.6 µM | [4] 30 µM and 29.3 µM | [14] 40.7 µM and 41.8 µM | [15] 30 µM | [16] 43.5 µM and 29.6 µM | CD40, CD40 (gene 958) 21.6 µM and 23.6 µM | [17] 5.95 µM and 20.8 µM

NC(=O)C(F)(F)C(F)(F)F
inactive: all assays above

CCCCC(CC)COC(=O)c1c(Br)c(Br)c(Br)c(Br)c1C(=O)OCC(CC)CCCC (stereo not drawn)
inactive: [1] | [2]

Nc1ccc([N+](=O)[O-])cc1Cl
inactive: [1] | [2]
